Screens deposited in PubChem BioAssay by several laboratories.
Most compounds without a hit are left out; they make up all but 3.8% or so of the library.
NTR1 ag – activates human neurotensin receptor 1; P30989; NTR1-U2OS beta-arrestin-GFP spot imaging, agonist mode; activation, % at 20 µM; hit rate 0.17% among 330,000;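 active = activation at or above 40% of the spot to cytoplasm intensity ratio, with at least 20 cells analyzed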;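 also: 0% = DMSO without peptide and 100% = 100 nM NTR1 peptide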
Bfl-1 A1 inh – inhibitors of the anti-apoptotic protein A1, read as caspase activation | caspase activation, % (no concentration beside the values) | hit rate 0.066% among 330,000 | MEF A1-2A-BIM cells, Caspase-Glo 3/7 luminescence, 3 h; percent of clofoctol response, vehicle zero;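 active = over half of replicate activation scores above 10%, or exactly half above 10 with the replicate mean above 10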
Mdm2-MdmX inh – human Mdm2/MdmX binding inhibition | O15151+Q00987 | SaOS-2 split-luciferase Mdm2/MdmX complementation, luminescence | inhibition, % at 8 µM | hit rate 3% among 330,000 | AID 485346;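 active = inhibition of at least 50% at 8 µM in the primary screen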
Target sequence (O15151 whole entry, looked up): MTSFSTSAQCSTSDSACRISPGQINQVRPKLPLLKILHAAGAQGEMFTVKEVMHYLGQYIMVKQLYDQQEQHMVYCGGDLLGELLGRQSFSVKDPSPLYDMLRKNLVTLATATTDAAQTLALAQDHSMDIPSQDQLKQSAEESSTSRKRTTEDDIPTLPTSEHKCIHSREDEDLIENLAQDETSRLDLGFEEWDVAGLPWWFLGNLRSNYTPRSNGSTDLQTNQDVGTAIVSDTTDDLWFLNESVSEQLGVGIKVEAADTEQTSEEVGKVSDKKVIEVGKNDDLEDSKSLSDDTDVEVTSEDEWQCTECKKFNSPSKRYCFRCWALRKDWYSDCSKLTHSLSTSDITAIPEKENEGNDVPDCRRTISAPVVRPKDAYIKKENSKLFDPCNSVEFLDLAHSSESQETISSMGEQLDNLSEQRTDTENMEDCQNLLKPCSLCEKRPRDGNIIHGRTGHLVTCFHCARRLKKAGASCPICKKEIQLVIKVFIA
Target sequence (Q00987 whole entry, looked up): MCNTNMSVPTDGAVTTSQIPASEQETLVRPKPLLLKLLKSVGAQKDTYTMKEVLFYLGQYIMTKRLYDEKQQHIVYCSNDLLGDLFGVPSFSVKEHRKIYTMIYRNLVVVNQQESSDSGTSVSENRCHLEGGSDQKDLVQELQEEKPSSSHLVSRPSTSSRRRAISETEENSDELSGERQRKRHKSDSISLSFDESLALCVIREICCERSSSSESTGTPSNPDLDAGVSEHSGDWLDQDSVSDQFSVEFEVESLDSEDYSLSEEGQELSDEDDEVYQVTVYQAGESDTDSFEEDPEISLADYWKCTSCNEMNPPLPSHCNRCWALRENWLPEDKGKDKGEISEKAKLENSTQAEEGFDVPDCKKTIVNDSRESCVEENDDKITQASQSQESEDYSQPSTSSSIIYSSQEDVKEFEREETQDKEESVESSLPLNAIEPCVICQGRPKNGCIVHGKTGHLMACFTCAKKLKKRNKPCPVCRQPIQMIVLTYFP
Beta cell apopt – beta cell apoptosis inhibition; INS-1E cytokine-induced death, ATP luminescence, 48 h; percent of positive-control rescue, neutral wells zero; protection from apoptosis, % (test concentration not listed); hit rate 0.8% among 300,000;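 active = Every replicate reaches about 75%, or at least half do and their mean reaches it too, limit read from the data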;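 also: 0% = cytokine-treated negative control wells and 100% = positive control rescue; higher means more ATP so stronger rescue from cytokine killing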
Jurkat NFkB inh – inhibitors of the PMA/ionomycin-induced NF-kB reporter in Jurkat cells; inhibition, % at 4 µM; hit rate 0.53% among 330,000; AID 435003; PMA/ionomycin-induced NF-kB luciferase reporter, luminescence; in the data active = inhibition above about 50%
697 NFkB inh – inhibitors of the PMA/ionomycin-induced NF-kB reporter in 697 B cells; 697 B-cell NF-kB luciferase reporter, 16 h; inhibition, % at 4 µM; hit rate 0.33% among 330,000; AID 435022; in the data active = inhibition above about 35%
Mdm2-MdmX conf – confirmation of human Mdm2/MdmX interaction inhibitors; inhibition, % at 8 µM; hit rate 55% among 10,000; shares compounds with Mdm2-MdmX inh; Mdm2-MdmX binding, luminescent assay; in the data active = inhibition above about 40%
FLuc counter – full-length luciferase inhibition in Mdm2/MdmX counter-screen | shares compounds with Mdm2-MdmX inh | SaOS-2 full-length luciferase counterscreen, luminescence | inhibition, % at 8 µM | hit rate 77% among 6,200 | AID 504607;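 active = mean inhibition at 8 µM reaching about 37%, which flags the compound as non-specific, limit read from the data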;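 also: p53-null SaOS-2 cells with luciferase driven by a doxycycline-inducible promoter; compound on cells about two nights before reading with doxycycline added after day one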
* marks the source's active call; other numbers are inactive results.

Results for Cc1cc(Cl)ccc1NC(=O)CCC(=O)N/N=C/c1cccnc1 ?
NTR1 ag: 0; Bfl-1 A1 inh: 1; Mdm2-MdmX inh: 27; Beta cell apopt: -4; Jurkat NFkB inh: 13; 697 NFkB inh: 11

What do the screens show for `Cc1ccn2c(NCc3ccccc3)c(-c3cccc(SC4CCCCC4)c3)nc2c1`?
NTR1 ag: 5; Bfl-1 A1 inh: 1; Mdm2-MdmX inh: 58*; Beta cell apopt: -1; Jurkat NFkB inh: 14; 697 NFkB inh: 4; Mdm2-MdmX conf: -2

What do the screens show for `COC(=O)CSC1=C(C#N)C(c2ccc(C)o2)CC(=O)N1` (centres undefined)?
NTR1 ag: 2; Bfl-1 A1 inh: -1; Mdm2-MdmX inh: 58*; Beta cell apopt: -2; Jurkat NFkB inh: 26; 697 NFkB inh: -16; Mdm2-MdmX conf: 47*; FLuc counter: 73*

How did COC(=O)c1ccccc1NC(=O)c1cc(-c2cccs2)on1 do in these assays?
NTR1 ag: 2; Bfl-1 A1 inh: 0; Mdm2-MdmX inh: 60*; Beta cell apopt: 24; Jurkat NFkB inh: -5; 697 NFkB inh: -23; Mdm2-MdmX conf: -8

How did Cc1ccc(C2C=C(c3ccccc3OC(F)F)Nc3ncnn32)cc1 (centres undefined) do in these assays?
NTR1 ag: 1; Bfl-1 A1 inh: 0; Mdm2-MdmX inh: 22; Beta cell apopt: -1; Jurkat NFkB inh: -11; 697 NFkB inh: 5

What do the screens show for `CCOc1ccc(NC(=O)CSc2ccc(-c3ccccn3)nn2)cc1`?
NTR1 ag: -2; Bfl-1 A1 inh: 1; Mdm2-MdmX inh: 24; Beta cell apopt: 6; Jurkat NFkB inh: 12; 697 NFkB inh: -6

What do the screens show for `ClC(CCN1CCN(Cc2ccccc2)CC1)c1ccccc1` (centres undefined)?
NTR1 ag: 0; Bfl-1 A1 inh: 0; Mdm2-MdmX inh: 12; Beta cell apopt: 2; Jurkat NFkB inh: -4; 697 NFkB inh: 9

How did C=CCC[C@H](Cc1ccc(F)cc1)C(=O)O[C@H](CNC(=O)[C@@H](CC=C)CC(=O)N(CCO)Cc1ccccc1)c1ccccc1 do in these assays?
NTR1 ag: 18; Bfl-1 A1 inh: 0; Mdm2-MdmX inh: 63*; Beta cell apopt: 17; Jurkat NFkB inh: 0; 697 NFkB inh: -8; Mdm2-MdmX conf: 32

How did CC(C)=CCc1c2c(c(O)c3c(=O)c4c(oc13)-c1cc(O)c(O)cc1OC4C=C(C)C)C=CC(C)(C)O2 (centres undefined) do in these assays?
NTR1 ag: 5; Bfl-1 A1 inh: 0; Mdm2-MdmX inh: 83*; Beta cell apopt: 71; Jurkat NFkB inh: -11; 697 NFkB inh: -11; Mdm2-MdmX conf: 42*; FLuc counter: 34

Results for CC(C)(C)OC(=O)N1CCN(C(=O)OCC2c3ccccc3-c3ccccc32)CC1C(=O)O (centres undefined) ?
NTR1 ag: 0; Bfl-1 A1 inh: 0; Mdm2-MdmX inh: -5; Beta cell apopt: 3; Jurkat NFkB inh: -16; 697 NFkB inh: -30

Results for COc1cc(/C=C/C(=O)c2ccc(NS(=O)(=O)c3ccc(C)cc3)cc2)ccc1OC(F)F ?
NTR1 ag: 9; Bfl-1 A1 inh: 1; Mdm2-MdmX inh: 92*; Jurkat NFkB inh: 6; 697 NFkB inh: 16; Mdm2-MdmX conf: 42*; FLuc counter: 62*

What do the screens show for `Cc1cc(N2O[C@]34C=C[C@]25C[C@@H](O)CC[C@]5(C)C3CC[C@]2(C)[C@@H]([C@H](C)/C=C/[C@H](C)C(C)C)CC[C@H]24)no1` (some centres undefined)?
NTR1 ag: 0; Mdm2-MdmX inh: 91*; 697 NFkB inh: -37; Mdm2-MdmX conf: -50

What do the screens show for `O=C(Nc1ccncc1)c1ccc2c(c1)OCCO2`?
NTR1 ag: 0; Bfl-1 A1 inh: 0; Mdm2-MdmX inh: 4; Beta cell apopt: 8; Jurkat NFkB inh: -14; 697 NFkB inh: -7

What do the screens show for `O=C(CN1C(=O)c2ccccc2S1(=O)=O)c1ccc(F)c(F)c1`?
NTR1 ag: -1; Bfl-1 A1 inh: -1; Mdm2-MdmX inh: 6; Beta cell apopt: -4; Jurkat NFkB inh: 22; 697 NFkB inh: 20

What do the screens show for `CCCCn1c(CCc2ccccc2)nc2cc3[nH]c(=O)c(C(C)C)nc3cc21`?
NTR1 ag: 10; Bfl-1 A1 inh: 1; Mdm2-MdmX inh: 51*; Beta cell apopt: 13; Jurkat NFkB inh: -13; 697 NFkB inh: 7; Mdm2-MdmX conf: 12

Results for COc1ccc(S(=O)(=O)N2CCOc3ccccc32)cc1 ?
NTR1 ag: -1; Bfl-1 A1 inh: 1; Mdm2-MdmX inh: 61*; Beta cell apopt: 20; Jurkat NFkB inh: 49; 697 NFkB inh: -40; Mdm2-MdmX conf: 63*; FLuc counter: 54*

Results for CC(C)Oc1ccc(S(=O)(=O)N2CCOCC2)cc1NC(=O)Cc1c(F)cccc1Cl ?
NTR1 ag: 2; Bfl-1 A1 inh: 2; Mdm2-MdmX inh: 2; Beta cell apopt: 5; Jurkat NFkB inh: -18; 697 NFkB inh: -34

Results for Cn1nnnc1Sc1ncnc2scc(-c3ccc4c(c3)OCO4)c12 ?
NTR1 ag: 1; Bfl-1 A1 inh: 0; Mdm2-MdmX inh: 71*; Beta cell apopt: -5; Jurkat NFkB inh: -1; 697 NFkB inh: -20; Mdm2-MdmX conf: 37

How did C/C(N=Nc1nc2ccccc2s1)=N\Nc1ccccc1O do in these assays?
NTR1 ag: 1; Bfl-1 A1 inh: 0; Mdm2-MdmX inh: 56*; Beta cell apopt: 70; Jurkat NFkB inh: 1; 697 NFkB inh: 1; Mdm2-MdmX conf: 58*; FLuc counter: 26

Results for CCOc1ccc(Nc2ccnc3cc(Cl)ccc23)cc1 ?
NTR1 ag: 6; Bfl-1 A1 inh: 1; Mdm2-MdmX inh: 23; Beta cell apopt: 10; Jurkat NFkB inh: 3; 697 NFkB inh: 30

What do the screens show for `CS(=O)(=O)c1ccc(C(=O)NC2CCCCC2)cc1`?
NTR1 ag: 0; Bfl-1 A1 inh: 0; Mdm2-MdmX inh: 55*; Beta cell apopt: -7; Jurkat NFkB inh: -2; 697 NFkB inh: -8; Mdm2-MdmX conf: 18
